Many of the other results were omitted from the sample, so hits are more common in it than they were.
N-glyco inh – N-linked glycosylation inhibition; D54 ERlucT glycosylation luciferase reporter, 24 h; percent of 100 nM tunicamycin response; reporter increase, % at 12.5 µM; hit rate 0.23% among 360,000;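 active = mean luciferase reporter signal, scaled so untreated is 0 and the glycosylation-blocking control 100, at or above a set limit in every replicate; inconclusive = mean reaches the limit but not every replicate does; inactive = mean below the limit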;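 note: luciferase carries N-glycosylation sites so blocking glycosylation raises the light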
DENV2 CPE rescue – protects cells from dengue virus 2 cytopathic effect; DENV2-infected cells, cytopathic effect rescue, plate reader; CPE inhibition, % at 9.99 µM; hit rate 1.7% among 350,000; AID 651640; in the data active = CPE inhibition above about 20%, passing the limit was not always enough; inconclusive = no clear call, values can overlap the other calls; tested in BHK-21 cells
PglD inh – inhibitors of Campylobacter jejuni PglD acetyltransferase; purified PglD enzyme, DTNB colorimetric CoA detection; inhibition, % at 12.5 µM; hit rate 0.098% among 360,000; in the data active = inhibition above about 16%, passing the limit was not always enough; inconclusive = no clear call, values can overlap the other calls
Rtt109 HAT inh – blocks Candida albicans Rtt109/Vps75 acetyltransferase activity; Q5AAJ8; purified Rtt109/Vps75, ThioGlo CoA-SH fluorescence, 4 h; inhibition, % at 34.9 µM; hit rate 0.16% among 330,000; AID 540336;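 active = inhibition of at least 50% in every replicate; inconclusive = best replicate reaches 50% inhibition but some replicates fall short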
Target sequence (Q5AAJ8 whole entry, looked up): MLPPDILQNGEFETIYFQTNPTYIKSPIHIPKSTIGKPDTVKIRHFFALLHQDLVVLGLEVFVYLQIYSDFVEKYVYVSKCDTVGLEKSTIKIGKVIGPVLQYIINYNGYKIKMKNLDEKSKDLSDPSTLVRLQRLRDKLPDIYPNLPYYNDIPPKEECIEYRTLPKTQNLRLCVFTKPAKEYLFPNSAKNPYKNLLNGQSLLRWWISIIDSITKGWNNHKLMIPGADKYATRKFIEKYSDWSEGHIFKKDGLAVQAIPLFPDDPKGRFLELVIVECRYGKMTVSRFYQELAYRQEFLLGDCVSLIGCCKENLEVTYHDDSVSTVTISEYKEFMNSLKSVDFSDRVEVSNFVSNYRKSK
A number is an active result.

`C[C@@H]1CN([C@H](C)CO)C(=O)c2cc(C3=CCCC3)cnc2O[C@@H]1CN(C)C(=O)Nc1ccccc1` gave DENV2 CPE rescue 34 and PglD inh inactive.
Screening Cc1ccc(C2(C)NC(=O)N(CC(=O)Nc3ccccc3C(=O)NC3CCCC3)C2=O)cc1 (centres undefined) returned N-glyco inh inactive, DENV2 CPE rescue 62, PglD inh inactive and Rtt109 HAT inh inactive.
C[C@@H]1CCCCO[C@@H](CN(C)C(=O)C2CCCCC2)[C@@H](C)CN([C@@H](C)CO)C(=O)c2cc(NC(=O)Nc3ccc(F)cc3)ccc2O1 was read as DENV2 CPE rescue 21 and PglD inh inactive.
For N#CCC(CNc1ncc(C(F)(F)F)cc1Cl)OC(=O)c1ccc(Cl)cc1Cl (centres undefined) the results were N-glyco inh 30, DENV2 CPE rescue inactive and Rtt109 HAT inh inactive.
For C[C@@H]1CN([C@@H](C)CO)C(=O)c2cc(NC(=O)Nc3ccccc3)ccc2O[C@@H](C)CCCCO[C@H]1CN(C)CC1CCCCC1 the results were DENV2 CPE rescue inactive and PglD inh inactive.
`C[C@H]1CN([C@@H](C)CO)C(=O)c2cc(NC(=O)Nc3ccccc3)ccc2O[C@H]1CN(C)S(=O)(=O)c1cn(C)cn1` gave DENV2 CPE rescue inactive and PglD inh inactive.
For C[C@@H]1CN([C@@H](C)CO)C(=O)c2cc(C3=CCCC3)cnc2O[C@@H]1CN(C)Cc1ccc(C(=O)O)cc1 the results were DENV2 CPE rescue 25 and PglD inh inactive.
Screening CCS(=O)(=O)N1CCCCN2[C@@H](CO)[C@@H](c3ccc(-c4ccc(C#N)cc4)cc3)[C@@H]2C1 returned DENV2 CPE rescue 45 and PglD inh inactive.
For O=C(NC1CCC1)[C@H]1[C@H](CO)[C@H]2Cn3c(cccc3=O)[C@@H]1N2CC1CCCC1 the results were DENV2 CPE rescue 36.
`CNC[C@H]1OCCCC[C@@H](C)Oc2ccc(NS(C)(=O)=O)cc2C(=O)N([C@@H](C)CO)C[C@@H]1C` gave DENV2 CPE rescue inactive and PglD inh inactive.
For COc1ccc(S(=O)(=O)N(C)C[C@H]2OCCCC[C@@H](C)Oc3ccc(N(C)C)cc3C(=O)N([C@@H](C)CO)C[C@@H]2C)cc1 the results were DENV2 CPE rescue inactive and PglD inh inactive.
`COc1ccc2c3c(n(C)c2c1)[C@H](CO)N(C(=O)Nc1ccc(F)cc1)CC31CN(C(=O)c2cccnc2)C1` gave DENV2 CPE rescue 25.
CCC(C)Nc1nc(N)c([N+](=O)[O-])c(NCCO)n1 (centres undefined) was read as N-glyco inh inactive, DENV2 CPE rescue 94 and Rtt109 HAT inh inactive.
For CCCN1CCC(=O)N([C@H](CSc2ccccc2)Cc2ccccc2)CC1 the results were N-glyco inh inactive, DENV2 CPE rescue 49, PglD inh inactive and Rtt109 HAT inh inactive.
O=C(NCCc1ccccc1)c1ccccc1NC(=O)C1CCCCC1C(=O)O (centres undefined) was read as DENV2 CPE rescue 44.2.
Screening CN1C[C@@H]2[C@@H]3C(=O)N(Cc4ccccc4)C(=O)[C@@H]3[C@](C)(C1=O)N2C(=O)c1ccc(C(C)(C)C)cc1 returned N-glyco inh inactive, DENV2 CPE rescue 54, PglD inh inactive and Rtt109 HAT inh inactive.
For C[C@H]1CN([C@@H](C)CO)C(=O)c2cc(NS(=O)(=O)c3ccc(Cl)cc3)ccc2O[C@H]1CN(C)CC1CC1 the results were DENV2 CPE rescue inactive and PglD inh inactive.
`O=C(C[C@@H]1CC[C@@H](NS(=O)(=O)c2ccc(F)cc2)[C@H](CO)O1)N1CCC(Cc2ccccc2)CC1` gave DENV2 CPE rescue inactive and PglD inh inactive.
CCc1nc2ccc(C(=O)N(CC)CCN(C)C)cn2c1N(C)C(=O)c1cccc(OC)c1 was read as N-glyco inh inactive, DENV2 CPE rescue 26 and PglD inh inactive.
For O=C(NC1CCCC1)[C@H]1[C@H](CO)[C@H]2Cn3c(cccc3=O)[C@@H]1N2Cc1cc(F)ccc1F the results were DENV2 CPE rescue inactive and PglD inh inactive.
`Cc1ccc(S(=O)(=O)Nc2ccc(S(=O)(=O)N3CCOCC3)cc2)cc1[N+](=O)[O-]` gave N-glyco inh inactive, DENV2 CPE rescue inactive, PglD inh inactive and Rtt109 HAT inh inactive.
Screening C[C@@H]1CN([C@@H](C)CO)C(=O)c2cccc(N(C)C)c2O[C@H]1CN(C)C(=O)Nc1ccccc1 returned DENV2 CPE rescue 30.3 and PglD inh inactive.
Screening CCNC(=O)C[C@H]1CC[C@H]2[C@@H](COC[C@@H](O)CN2C(=O)Nc2ccc(C(F)(F)F)cc2)O1 returned DENV2 CPE rescue inactive and PglD inh inactive.
For COc1ccc(CN(C)C[C@@H]2Oc3ccc(NS(=O)(=O)c4ccccc4)cc3C(=O)N([C@H](C)CO)C[C@H]2C)cc1 the results were DENV2 CPE rescue inactive and PglD inh inactive.
`COC(=O)C1=C(C)N(Cc2cccc(C(F)(F)F)c2)C(=NCC2CC2)NC1c1cccc(C(F)(F)F)c1` (centres undefined) gave DENV2 CPE rescue inactive.
For COc1ccc(NC(=O)N(C)C[C@H]2Oc3ccc(NS(C)(=O)=O)cc3CC(=O)N([C@H](C)CO)C[C@@H]2C)cc1 the results were DENV2 CPE rescue inactive and PglD inh inactive.
`C=CCN1C(=O)[C@]2(O[C@H](CCO)[C@@H]([Si](C)(C)c3ccc(OC)cc3)[C@@H]2C)c2cc(NC(=O)[C@H](C)O)ccc21` gave DENV2 CPE rescue 42 and PglD inh inactive.
`CCC(=O)N(C)C[C@@H]1Oc2cc(-c3ccccc3)ccc2S(=O)(=O)N([C@H](C)CO)C[C@@H]1C` gave DENV2 CPE rescue inactive and PglD inh inactive.
For Cc1ccccc1S(=O)(=O)N1CC[C@@H]2[C@H](CO)Nc3ccc(-c4cccc(C#N)c4)cc3[C@@H]21 the results were DENV2 CPE rescue 95.7 and PglD inh inactive.
Screening COCC#Cc1cnc2c(c1)C(=O)N([C@@H](C)CO)C[C@@H](C)[C@H](CN(C)C(=O)CCN1CCCCC1)O2 returned DENV2 CPE rescue inactive and PglD inh inactive.
O=C(CCNC(=O)c1ccco1)Nc1ccc(Cl)cc1F was read as N-glyco inh inactive, DENV2 CPE rescue 28, PglD inh inactive and Rtt109 HAT inh inactive.
`CCN(CC(=O)Nc1c(F)cccc1F)C(=O)c1cccc(S(=O)(=O)NCc2ccccc2)c1` gave N-glyco inh inactive, DENV2 CPE rescue 80, PglD inh inactive and Rtt109 HAT inh inconclusive.
Screening O=C(N[C@H]1CC[C@@H](CCNS(=O)(=O)c2ccc(F)cc2)O[C@H]1CO)C1CCCC1 returned DENV2 CPE rescue 21.4 and PglD inh inactive.
Screening C[C@H]1CN([C@@H](C)CO)C(=O)c2cc(NS(=O)(=O)c3ccccc3)ccc2O[C@@H]1CN(C)Cc1ccc2c(c1)OCO2 returned DENV2 CPE rescue inactive and PglD inh inactive.
Screening CCS(=O)(=O)N1CCCCN2[C@H](C1)[C@H](c1ccc(-c3ccc(C#N)cc3)cc1)[C@@H]2CO returned DENV2 CPE rescue inactive and PglD inh inactive.
C/C=C/c1cnc2c(c1)C(=O)N([C@@H](C)CO)C[C@H](C)[C@H](CN(C)C(=O)C1CCCCC1)O2 was read as DENV2 CPE rescue inactive and PglD inh inactive.
